# TLR4 MyD88 comp: inhibitors of TLR4-MyD88 association in cells, primary screen, cell-based, HeLa CL3-4, BLA complementation, FRET ratio. inhibition, % at 8.4 µM. actives 0.18% (n = 200,000). AID 861, 2007. HeLa CL3-4 TLR4/MyD88 BLA complementation. Toll-like receptor 4 (Homo sapiens) + Myeloid differentiation primary response protein …; in the data active means inhibition above about 25%;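 further: 0% = vehicle and 100% = reference inhibitor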
# Neddylation inh: inhibitors of cullin neddylation, primary screen, biochemical, TR-FRET, uHTS, NAE and Ubc12 | inhibition, % at 25 µM | actives 0.58% (n = 360,000) | AID 651699, 2012; in the data active means inhibition above about 36%
# GC-B act: human GC-B receptor activators, primary screen, HEK293 GC-B cells, cGMP TR-FRET, EC30 CNP | 0% at EC30 CNP, 100% saturating CNP | actives 0.11% (n = 370,000) | activation, % at 10 µM | AID 1920062, 2024;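 active means activation at 10 µM reaching about 35% in either raw or pattern-adjusted values, limit read from the data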
# TLR9-MyD88 block: inhibitors of TLR9-MyD88 association in cells, primary screen, cell-based, CHO, BLA complementation, fluorescence; CCF4 FRET ratio; inhibition, % at 4.98 µM; Toll-like receptor 9 (Homo sapiens) + Myeloid differentiation primary response protein …; AID 504734, 2011; actives 0.21% (n = 340,000);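 active means inhibition above the mean over all tested compounds plus 3 SD, cut at about 21% in these data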;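 further: 0% = DMSO only wells and 100% = clavulanate BLA inhibitor control wells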
# NOD2 RIPK2 PPI: NOD2-RIPK2 binding disruptors in cells, primary screen, fluorescence, CHO cells, BLA complementation; CCF4 ratio; inhibition, % at 4.98 µM; actives 0.38% (n = 360,000); AID 624267, 2012; in the data active means inhibition above about 21%;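 further: 0% = vehicle only and 100% = reference blocker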
# Target sequence (O43353 whole entry, looked up): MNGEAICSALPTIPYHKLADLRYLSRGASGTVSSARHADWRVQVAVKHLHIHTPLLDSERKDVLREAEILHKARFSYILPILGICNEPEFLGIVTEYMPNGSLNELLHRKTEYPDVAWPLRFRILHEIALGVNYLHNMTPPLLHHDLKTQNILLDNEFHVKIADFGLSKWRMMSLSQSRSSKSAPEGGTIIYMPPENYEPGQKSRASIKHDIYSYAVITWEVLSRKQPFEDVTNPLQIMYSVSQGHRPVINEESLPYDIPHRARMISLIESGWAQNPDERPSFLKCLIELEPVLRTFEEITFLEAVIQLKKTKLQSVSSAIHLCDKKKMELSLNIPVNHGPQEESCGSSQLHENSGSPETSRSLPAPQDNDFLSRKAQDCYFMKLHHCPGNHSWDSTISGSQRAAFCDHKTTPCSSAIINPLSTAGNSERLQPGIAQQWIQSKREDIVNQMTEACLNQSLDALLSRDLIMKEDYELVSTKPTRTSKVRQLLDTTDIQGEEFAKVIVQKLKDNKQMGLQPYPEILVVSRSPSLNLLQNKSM
# GC-A act: GC-A stimulated cGMP production enhancers – HEK293 GC-A cells, cGMP TR-FRET, EC30 ANP, primary screen; 0% at EC30 ANP, 100% saturating ANP; actives 0.14% (n = 370,000); activation, % at 10 µM; Atrial natriuretic peptide receptor 1 (Homo sapiens), P16066; in the data active means activation above about 40%
# Neddyl inh conf: blockade of NEDD8 conjugation to cullin – biochemical, TR-FRET, single concentration, confirmation; calls only at 25 µM; shares compounds with Neddylation inh; AID 652217, 2013; actives 13% (n = 1,800); TR-FRET cullin neddylation biochemical assay; in the data active means inhibition above about 40%;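 further: neddylation substrate is the cullin 1 ring ligase complex with SKP2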
# An asterisk follows results filed as active; i = inactive; nt = no result shown; + = active, no number. Sampled rows, rich in hits. Any-hit rate of the full collection: about 1.2%.
SMILES,TLR4 MyD88 comp,Neddylation inh,GC-B act,TLR9-MyD88 block,NOD2 RIPK2 PPI,GC-A act,Neddyl inh conf
COCc1c(C(=O)NCc2ccccc2CN2CCCC2)oc2ccccc12,nt,12.6,1.2,-4.9,-3.6,-4.9,nt
COc1cc(C2C=C(c3cccs3)Nc3ncnn32)cc(OC)c1OC (configuration not stated),17.3,-2.9,nt,65.0*,79.7*,nt,nt
CCC(=O)Nc1c(-c2ccc(C)cc2)nc2ccc(C)cn12,nt,47.4*,6.9,-1.8,-7.2,1.6,i
C[N+](C)(C)CCC(=O)N1C/C(=C/c2ccccc2)C(=O)/C(=C\c2ccccc2)C1,nt,-4.2,4.6,3.3,-8.2,1.0,nt
O=C(CN1CCc2onc(-c3ccc(-n4cc(COc5ccc([N+](=O)[O-])cc5)nn4)cc3)c2C1=O)N1CCOCC1,nt,nt,-8.0,nt,nt,2.7,nt
COc1ccc(C2C3=C(Nc4ncnn42)c2ccccc2CCC3)cc1 (configuration not stated),3.2,43.6*,-3.4,-0.9,-10.9,-18.7,i
Cc1ccc(S(=O)(=O)N2CCN(C(=O)c3cccn3C)CC2)cc1,nt,nt,0.9,nt,nt,-1.8,nt
Cc1csc(SCC(=O)Nc2cccc3nsnc23)n1,-1.4,46.1*,2.2,-8.6,-4.9,2.5,nt
Cc1ccn2c(Nc3ccc4c(c3)OCO4)c(-c3ccc(O)cc3)nc2c1,nt,nt,15.8,2.8,-4.9,46.8*,nt
O=C(N/N=C/c1nn(-c2ccccc2)cc1-c1ccccc1)c1ccncc1,-16.4,39.3*,0.0,-1.0,-5.2,-1.7,i
O=C(NC1CCCCC1)N(CCN1CCOCC1)Cc1cc2cc3c(cc2[nH]c1=O)OCCO3,-9.0,46.9*,-3.5,-7.3,-21.1,-0.5,+
COc1ccc(-n2c(SCC(=O)Nc3cc(C)c(NC(=O)c4ccccc4)cc3OC)nnc2-c2ccccc2F)cc1,nt,nt,0.3,nt,nt,-2.9,nt
Cc1ccc2nc(C(C)(C)C)c(Cc3cccc(F)c3)n2c1,nt,40.0*,-2.9,nt,-2.9,-3.0,i
CN(C)c1ccc(/C=N/NC(=O)COc2ccccc2)cc1,-7.0,58.4*,4.1,1.0,1.8,-5.8,+
CCCC(=O)OCCNc1cc(SCc2ccco2)c2nonc2c1[N+](=O)[O-],1.2,-12.9,-1.7,6.0,0.6,4.6,nt
CC(=O)Nc1ccc(S(=O)(=O)Nc2cccc3cccnc23)cc1,nt,43.4*,4.0,-0.5,-4.9,2.7,+
COc1ccc2c(c1)N[C@@](CCN1C(=O)c3ccccc3C1=O)(c1[nH]c3ccccc3c1CCN1C(=O)c3ccccc3C1=O)C2=O,nt,nt,-0.8,nt,nt,-2.1,nt
Clc1ccc(Cl)c(-c2nc(-c3ccncc3)no2)c1,nt,-48.7,-0.1,-0.9,-9.1,-1.7,nt
CCOC(=O)c1nn(-c2ccccc2C)c2nc(CC(C)C)c(C#N)c(=O)n12,7.2,40.3*,-2.4,-7.4,8.5,1.9,i
CCOC(=O)CSc1ccc2nnc(-c3cccnc3)n2n1,0.1,54.6*,4.4,2.8,-7.4,2.4,nt
COc1ccc(CCN(C)C(=O)CN2C(=O)NC3(CCCCC3C)C2=O)cc1OC (configuration not stated),nt,58.5*,-0.1,-1.9,-7.2,2.8,i
COC(=O)c1ccc2nc(-c3ccc(C#N)cc3)c(Cc3cccc(F)c3)n2c1,nt,36.0,24.4,nt,0.5,24.3,nt
COc1ccc(NC(=O)Cc2ccc(Cl)c(Cl)c2)cn1,-12.6,5.0,4.8,2.4,-4.2,3.0,nt

# Screens from PubChem.
